# Reference: article PMC7862700, “An all-to-all approach to the identification of sequence-specific readers for epigenetic DNA modifications on cytosine”
# Assays:
# Assay in all cases: DAPPL (digital affinity profiling via proximity ligation, sequencing); 10 mM Tris-HCl pH 7.5, 50 mM NaCl, 1 mM DTT, 4% glycerol, room temperature, 30 min; GST-TFs on glutathione beads, 16-mer random dsDNA library, 0.1% formaldehyde crosslink after washing; high values mean tight binding
# Details in all cases: protein: recombinant; tags: N-terminal GST; dsDNA, one strand shown
# ERF = biological target: T1, ERF (Homo sapiens, UniProt P50548 1-548)
# T1 sequence: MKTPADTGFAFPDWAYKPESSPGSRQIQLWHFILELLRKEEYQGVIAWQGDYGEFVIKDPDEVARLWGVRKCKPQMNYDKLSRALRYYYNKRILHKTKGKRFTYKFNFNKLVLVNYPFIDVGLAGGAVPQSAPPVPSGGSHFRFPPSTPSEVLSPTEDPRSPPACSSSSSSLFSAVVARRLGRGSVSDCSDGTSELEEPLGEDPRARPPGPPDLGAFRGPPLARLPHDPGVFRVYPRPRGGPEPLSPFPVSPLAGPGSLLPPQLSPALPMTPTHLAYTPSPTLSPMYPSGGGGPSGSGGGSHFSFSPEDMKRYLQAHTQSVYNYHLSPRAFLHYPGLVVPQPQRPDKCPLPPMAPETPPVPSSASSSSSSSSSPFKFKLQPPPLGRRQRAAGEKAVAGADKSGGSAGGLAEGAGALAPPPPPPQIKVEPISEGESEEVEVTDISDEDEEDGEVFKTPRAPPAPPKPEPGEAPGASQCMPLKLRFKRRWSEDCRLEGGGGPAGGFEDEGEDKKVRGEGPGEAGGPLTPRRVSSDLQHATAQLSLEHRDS
# In short: (§1)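 Sequencing on an Illumina NextSeq500 followed washing, crosslinking with 0.1% formaldehyde, proximity ligation (BsaI/T4 ligase, 1 h, 37 °C) and PCR amplification of pools that had been incubated for 30 min at room temperature with 200 nmole of a random double-stranded 16-mer DNA library in Tris/NaCl/DTT/glycerol buffer. Each pool held DNA-barcoded human transcription factors, expressed in yeast as GST fusions and captured on glutathione beads, plus a tag-only sample. Binding signal is a hexamer's read frequency for a factor divided by its frequency in the tag-only sample.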
# ETV3L = biological target: T2, ETV3L (Homo sapiens, UniProt Q6ZN32 1-361)
# T2 sequence: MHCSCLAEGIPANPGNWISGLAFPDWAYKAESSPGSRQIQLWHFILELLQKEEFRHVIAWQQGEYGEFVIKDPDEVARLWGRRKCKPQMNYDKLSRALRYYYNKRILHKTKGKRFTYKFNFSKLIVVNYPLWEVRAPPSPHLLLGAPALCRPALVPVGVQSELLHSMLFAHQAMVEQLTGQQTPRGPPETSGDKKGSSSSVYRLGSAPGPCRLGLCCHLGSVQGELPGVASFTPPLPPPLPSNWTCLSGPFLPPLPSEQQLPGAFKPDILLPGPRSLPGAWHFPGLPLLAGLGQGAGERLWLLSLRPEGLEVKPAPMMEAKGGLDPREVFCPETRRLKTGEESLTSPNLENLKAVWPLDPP
# In short: as §1
# ETS2 = biological target: T3, ETS2 (Homo sapiens, UniProt P15036 1-469)
# T3 sequence: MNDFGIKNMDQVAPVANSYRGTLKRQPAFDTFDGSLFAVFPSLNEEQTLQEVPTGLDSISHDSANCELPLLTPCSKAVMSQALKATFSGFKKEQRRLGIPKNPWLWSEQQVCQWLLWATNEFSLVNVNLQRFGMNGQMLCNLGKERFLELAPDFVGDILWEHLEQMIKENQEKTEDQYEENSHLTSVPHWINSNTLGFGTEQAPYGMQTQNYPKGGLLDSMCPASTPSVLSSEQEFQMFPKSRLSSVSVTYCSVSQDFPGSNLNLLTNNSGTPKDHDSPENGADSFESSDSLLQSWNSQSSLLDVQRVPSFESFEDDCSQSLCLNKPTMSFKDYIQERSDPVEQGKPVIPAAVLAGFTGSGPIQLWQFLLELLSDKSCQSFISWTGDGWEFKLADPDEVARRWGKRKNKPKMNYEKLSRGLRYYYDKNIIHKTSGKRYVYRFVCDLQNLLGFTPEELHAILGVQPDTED
# In short: as §1
# SPDEF = biological target: T4, SPDEF (Homo sapiens, UniProt O95238 1-335)
# T4 sequence: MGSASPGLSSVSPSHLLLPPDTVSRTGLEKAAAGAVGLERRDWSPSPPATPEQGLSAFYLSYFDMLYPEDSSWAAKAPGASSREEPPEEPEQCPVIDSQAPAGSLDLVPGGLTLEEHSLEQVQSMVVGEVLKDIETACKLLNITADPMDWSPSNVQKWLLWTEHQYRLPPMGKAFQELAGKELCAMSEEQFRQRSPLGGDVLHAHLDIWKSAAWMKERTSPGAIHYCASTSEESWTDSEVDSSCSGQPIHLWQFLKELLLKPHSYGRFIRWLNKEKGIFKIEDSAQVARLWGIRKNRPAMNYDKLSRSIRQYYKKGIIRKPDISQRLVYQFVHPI
# In short: as §1
# ETV7 = biological target: T5, ETV7 (Homo sapiens, UniProt Q9Y603 1-341)
# T5 sequence: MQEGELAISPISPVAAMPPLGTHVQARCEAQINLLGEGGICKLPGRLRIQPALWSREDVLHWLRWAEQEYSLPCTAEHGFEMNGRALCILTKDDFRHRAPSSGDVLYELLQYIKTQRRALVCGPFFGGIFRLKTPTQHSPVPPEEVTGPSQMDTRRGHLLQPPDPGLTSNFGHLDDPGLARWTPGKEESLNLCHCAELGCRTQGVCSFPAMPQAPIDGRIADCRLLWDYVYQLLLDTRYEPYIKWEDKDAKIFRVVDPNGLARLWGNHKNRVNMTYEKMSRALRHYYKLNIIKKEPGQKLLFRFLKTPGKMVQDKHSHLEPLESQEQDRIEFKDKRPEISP
# In short: as §1
# ELF5 = biological target: T6, ELF5 (Homo sapiens, UniProt Q9UKW6-2 1-255)
# T6 sequence: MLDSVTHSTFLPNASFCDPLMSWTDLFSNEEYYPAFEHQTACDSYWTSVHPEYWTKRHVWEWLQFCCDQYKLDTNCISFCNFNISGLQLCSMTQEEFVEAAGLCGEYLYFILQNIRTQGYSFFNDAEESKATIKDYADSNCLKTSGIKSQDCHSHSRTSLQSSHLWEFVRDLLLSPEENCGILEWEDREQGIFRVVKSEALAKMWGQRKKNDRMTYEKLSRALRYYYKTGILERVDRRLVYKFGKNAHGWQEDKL
# In short: as §1
# ETV3 = biological target: T7, ETV3 (Homo sapiens, UniProt P41162-2 1-143)
# T7 sequence: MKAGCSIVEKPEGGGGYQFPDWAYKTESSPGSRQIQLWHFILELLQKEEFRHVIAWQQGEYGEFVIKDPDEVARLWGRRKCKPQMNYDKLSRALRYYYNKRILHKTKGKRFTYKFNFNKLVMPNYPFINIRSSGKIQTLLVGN
# In short: as §1
# ETV6 = ETV6 (Homo sapiens, UniProt P41212 1-452)
# In short: as §1
# ETV6, sequence (P41212 whole entry): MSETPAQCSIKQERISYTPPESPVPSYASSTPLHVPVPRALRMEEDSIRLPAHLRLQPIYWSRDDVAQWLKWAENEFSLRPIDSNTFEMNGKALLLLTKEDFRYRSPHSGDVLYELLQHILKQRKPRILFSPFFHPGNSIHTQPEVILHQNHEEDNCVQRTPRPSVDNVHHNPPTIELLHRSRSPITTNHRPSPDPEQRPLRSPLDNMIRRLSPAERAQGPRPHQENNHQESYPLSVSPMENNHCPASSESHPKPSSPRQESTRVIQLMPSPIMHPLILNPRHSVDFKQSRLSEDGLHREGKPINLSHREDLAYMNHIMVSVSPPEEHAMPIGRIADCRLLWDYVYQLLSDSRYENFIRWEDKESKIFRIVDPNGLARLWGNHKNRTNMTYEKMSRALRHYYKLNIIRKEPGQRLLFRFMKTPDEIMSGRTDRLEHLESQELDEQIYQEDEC
Sequence,binding signal (ERF),binding signal (ETV3L),binding signal (ETS2),binding signal (SPDEF),binding signal (ETV7),binding signal (ELF5),binding signal (ETV3),binding signal (ETV6)
TCGCGC,"1.12 fold enrichment (6-mer frequency, TF over GST control)","1.02 fold enrichment (6-mer frequency, TF over GST control)","1.12 fold enrichment (6-mer frequency, TF over GST control)","1.14 fold enrichment (6-mer frequency, TF over GST control)","1.23 fold enrichment (6-mer frequency, TF over GST control)","1.03 fold enrichment (6-mer frequency, TF over GST control)",–,–
TTGTTG,"1.13 fold enrichment (6-mer frequency, TF over GST control)","1.21 fold enrichment (6-mer frequency, TF over GST control)","1.1 fold enrichment (6-mer frequency, TF over GST control)","1.11 fold enrichment (6-mer frequency, TF over GST control)","1.12 fold enrichment (6-mer frequency, TF over GST control)","1.13 fold enrichment (6-mer frequency, TF over GST control)","1.19 fold enrichment (6-mer frequency, TF over GST control)","1.07 fold enrichment (6-mer frequency, TF over GST control)"
ATACTA,"1.09 fold enrichment (6-mer frequency, TF over GST control)","1.2 fold enrichment (6-mer frequency, TF over GST control)","1.24 fold enrichment (6-mer frequency, TF over GST control)","1.17 fold enrichment (6-mer frequency, TF over GST control)","1.14 fold enrichment (6-mer frequency, TF over GST control)","1.13 fold enrichment (6-mer frequency, TF over GST control)","1.14 fold enrichment (6-mer frequency, TF over GST control)","1.11 fold enrichment (6-mer frequency, TF over GST control)"
CGTACA,"1.21 fold enrichment (6-mer frequency, TF over GST control)","1.17 fold enrichment (6-mer frequency, TF over GST control)","1.18 fold enrichment (6-mer frequency, TF over GST control)","1.2 fold enrichment (6-mer frequency, TF over GST control)","1.25 fold enrichment (6-mer frequency, TF over GST control)","1.17 fold enrichment (6-mer frequency, TF over GST control)","1.14 fold enrichment (6-mer frequency, TF over GST control)","1.2 fold enrichment (6-mer frequency, TF over GST control)"
ATCGCT,"1.06 fold enrichment (6-mer frequency, TF over GST control)","1.05 fold enrichment (6-mer frequency, TF over GST control)","1.1 fold enrichment (6-mer frequency, TF over GST control)","1.04 fold enrichment (6-mer frequency, TF over GST control)","1.03 fold enrichment (6-mer frequency, TF over GST control)","1.05 fold enrichment (6-mer frequency, TF over GST control)","1.05 fold enrichment (6-mer frequency, TF over GST control)","1.04 fold enrichment (6-mer frequency, TF over GST control)"
ACAATG,"1.12 fold enrichment (6-mer frequency, TF over GST control)","1.03 fold enrichment (6-mer frequency, TF over GST control)","1.09 fold enrichment (6-mer frequency, TF over GST control)","1.03 fold enrichment (6-mer frequency, TF over GST control)","1.12 fold enrichment (6-mer frequency, TF over GST control)","1.08 fold enrichment (6-mer frequency, TF over GST control)","1.11 fold enrichment (6-mer frequency, TF over GST control)","1.06 fold enrichment (6-mer frequency, TF over GST control)"
TGGAAA,"1.08 fold enrichment (6-mer frequency, TF over GST control)","1.2 fold enrichment (6-mer frequency, TF over GST control)","1.1 fold enrichment (6-mer frequency, TF over GST control)","1.04 fold enrichment (6-mer frequency, TF over GST control)","1.19 fold enrichment (6-mer frequency, TF over GST control)","1.12 fold enrichment (6-mer frequency, TF over GST control)","1.08 fold enrichment (6-mer frequency, TF over GST control)","1.23 fold enrichment (6-mer frequency, TF over GST control)"
GATTTC,"1.57 fold enrichment (6-mer frequency, TF over GST control)","1.73 fold enrichment (6-mer frequency, TF over GST control)","1.79 fold enrichment (6-mer frequency, TF over GST control)","1.66 fold enrichment (6-mer frequency, TF over GST control)","1.56 fold enrichment (6-mer frequency, TF over GST control)","2.07 fold enrichment (6-mer frequency, TF over GST control)","1.71 fold enrichment (6-mer frequency, TF over GST control)","1.8 fold enrichment (6-mer frequency, TF over GST control)"
ATTTTC,"1.38 fold enrichment (6-mer frequency, TF over GST control)","1.42 fold enrichment (6-mer frequency, TF over GST control)","1.43 fold enrichment (6-mer frequency, TF over GST control)","1.34 fold enrichment (6-mer frequency, TF over GST control)","1.39 fold enrichment (6-mer frequency, TF over GST control)","1.61 fold enrichment (6-mer frequency, TF over GST control)","1.42 fold enrichment (6-mer frequency, TF over GST control)","1.43 fold enrichment (6-mer frequency, TF over GST control)"
TGTACT,"1.11 fold enrichment (6-mer frequency, TF over GST control)","1.26 fold enrichment (6-mer frequency, TF over GST control)","1.27 fold enrichment (6-mer frequency, TF over GST control)","1.71 fold enrichment (6-mer frequency, TF over GST control)","1.24 fold enrichment (6-mer frequency, TF over GST control)","1.37 fold enrichment (6-mer frequency, TF over GST control)","1.22 fold enrichment (6-mer frequency, TF over GST control)","1.28 fold enrichment (6-mer frequency, TF over GST control)"
TATCAG,"1.13 fold enrichment (6-mer frequency, TF over GST control)","1.11 fold enrichment (6-mer frequency, TF over GST control)","1.15 fold enrichment (6-mer frequency, TF over GST control)","1.26 fold enrichment (6-mer frequency, TF over GST control)","1.07 fold enrichment (6-mer frequency, TF over GST control)","1.06 fold enrichment (6-mer frequency, TF over GST control)","1.12 fold enrichment (6-mer frequency, TF over GST control)","1.12 fold enrichment (6-mer frequency, TF over GST control)"
TCTATG,"1.07 fold enrichment (6-mer frequency, TF over GST control)","1.08 fold enrichment (6-mer frequency, TF over GST control)","1.08 fold enrichment (6-mer frequency, TF over GST control)","1.05 fold enrichment (6-mer frequency, TF over GST control)","1.25 fold enrichment (6-mer frequency, TF over GST control)","1.07 fold enrichment (6-mer frequency, TF over GST control)","1.18 fold enrichment (6-mer frequency, TF over GST control)",–
TCATCG,"1.06 fold enrichment (6-mer frequency, TF over GST control)","1.08 fold enrichment (6-mer frequency, TF over GST control)",–,–,–,–,–,–
AAGCTT,"1.29 fold enrichment (6-mer frequency, TF over GST control)","1.31 fold enrichment (6-mer frequency, TF over GST control)","1.19 fold enrichment (6-mer frequency, TF over GST control)","1.14 fold enrichment (6-mer frequency, TF over GST control)","1.38 fold enrichment (6-mer frequency, TF over GST control)","1.31 fold enrichment (6-mer frequency, TF over GST control)","1.2 fold enrichment (6-mer frequency, TF over GST control)","1.3 fold enrichment (6-mer frequency, TF over GST control)"
ATTCAG,"1.15 fold enrichment (6-mer frequency, TF over GST control)","1.2 fold enrichment (6-mer frequency, TF over GST control)","1.14 fold enrichment (6-mer frequency, TF over GST control)","1.05 fold enrichment (6-mer frequency, TF over GST control)","1.02 fold enrichment (6-mer frequency, TF over GST control)","1.08 fold enrichment (6-mer frequency, TF over GST control)","1.12 fold enrichment (6-mer frequency, TF over GST control)","1.02 fold enrichment (6-mer frequency, TF over GST control)"
TCGCAC,"1.06 fold enrichment (6-mer frequency, TF over GST control)","1.06 fold enrichment (6-mer frequency, TF over GST control)","1.04 fold enrichment (6-mer frequency, TF over GST control)","1.05 fold enrichment (6-mer frequency, TF over GST control)","1.03 fold enrichment (6-mer frequency, TF over GST control)","1.06 fold enrichment (6-mer frequency, TF over GST control)","1.07 fold enrichment (6-mer frequency, TF over GST control)",–
